Only a selection was taken, and hits are over-represented in it overall.
nsP2pro primary: blocks chikungunya virus nsP2 protease peptide cleavage | FRET peptide cleavage, nsP2pro, fluorescence 1 h | Potency, µM (doses to about 24.9 µM), actives largely listed as inhibitors | hit rate 1.1% among 31,000 | AID 1964107; also: nearly all actives have a fitted effect of over 60% in size
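FRET cleavage of 2.5 uM peptide 2 by 150 nM CHIKV protease domain at pH 8.0 (Tris, Tween 20). Compounds at 7 concentrations (up to 25 uM) preincubated 15 min. Fluorescence read after 1 h at room temperature.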
CHIKV nsP2 cell: inhibits CHIKV nsP2 protease in cells | shares compounds with nsP2pro primary | Potency, µM (top dose mostly 51.1 µM), most hits filed as inhibitors | hit rate 10% among 450 | AID 1964100 | cell-based CHIKV nsP2 protease reporter assay; also: nearly all actives have a fitted effect of over 70% in size
Target sequence (Q8JUX6 220-798 limits assumed): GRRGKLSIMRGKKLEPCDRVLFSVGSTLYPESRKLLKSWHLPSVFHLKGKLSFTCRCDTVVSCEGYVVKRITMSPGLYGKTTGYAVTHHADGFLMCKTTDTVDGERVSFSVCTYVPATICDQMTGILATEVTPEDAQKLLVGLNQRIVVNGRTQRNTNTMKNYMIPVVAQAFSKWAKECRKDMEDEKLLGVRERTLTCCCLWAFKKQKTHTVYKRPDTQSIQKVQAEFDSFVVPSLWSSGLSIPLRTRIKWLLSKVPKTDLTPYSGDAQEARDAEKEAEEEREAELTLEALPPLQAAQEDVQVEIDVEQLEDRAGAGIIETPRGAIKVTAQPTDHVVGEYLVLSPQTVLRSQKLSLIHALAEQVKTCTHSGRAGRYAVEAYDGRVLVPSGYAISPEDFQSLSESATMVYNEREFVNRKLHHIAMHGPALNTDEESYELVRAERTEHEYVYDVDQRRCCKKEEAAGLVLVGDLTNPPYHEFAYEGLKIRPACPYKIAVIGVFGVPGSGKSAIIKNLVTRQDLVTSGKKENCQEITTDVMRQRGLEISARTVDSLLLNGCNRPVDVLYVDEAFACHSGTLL
NSP2 full ctr: inhibits full-length CHIKV NSP2 enzyme | shares compounds with nsP2pro primary | Full-length CHIKV NSP2 protease enzymatic counterscreen | Potency, µM (top dose mostly 50.7 µM), usual class: inhibitors | hit rate 39% among 410; also: nearly all actives have a fitted effect of over 65% in size
Furin counterscr: selectivity counter-screen for CHIKV nsP2 protease inhibitors: human furin; shares compounds with nsP2pro primary; Recombinant human furin enzymatic counterscreen, fluorogenic substrate; Potency, µM (highest dose often 50.6 µM), actives largely listed as inhibitors; hit rate 6% among 410
NS23 peptide cs: blocks CHIKV nsP2 protease cleavage of endogenous NS2/3 peptide | shares compounds with nsP2pro primary | AID 1964103 | Purified CHIKV nsP2 protease, endogenous NS2/3 peptide cleavage | hit rate 34% among 410 | Potency, µM (series often up to 51 µM), most hits filed as inhibitors; also: nearly all actives have a fitted effect of over 55% in size
Papain counter: selectivity counter-screen for CHIKV nsP2 protease inhibitors: papain; shares compounds with nsP2pro primary; purified papain protease activity, enzymatic inhibition; Potency, µM (doses to about 51 µM), most hits filed as inhibitors; hit rate 5% among 410; AID 1964104
nsP2pro confirm: CHIKV nsP2 protease inhibition, confirmatory qHTS; shares compounds with nsP2pro primary; CHIKV nsP2 protease enzymatic activity, qHTS; Potency, µM (titrated, usually from 25.5 µM), actives largely listed as inhibitors; hit rate 43% among 410; also: nearly all actives have a fitted effect of over 75% in size
HCV NS3 counter: inhibits HCV NS3/4A protease in an nsP2pro selectivity counterscreen; AID 1964106; Potency, µM (doses to about 50.9 µM), usual class: inhibitors; shares compounds with nsP2pro primary; HCV NS3/4A protease biochemical counterscreen; hit rate 20% among 410; also: nearly all actives have a fitted effect of over 55% in size
Numbers stand for hits; - = inactive; ? = inconclusive; ! = not active in a repeat; [ ] = dose if it differs, or a comment. Calls follow the shape of the full dose curve.

SMILES	nsP2pro primary	others
C[C@@H]1O[C@@H](O[C@H]2[C@H](O)[C@@H](O[C@@H]3O[C@H](CO)[C@H](O)[C@H](O)[C@H]3O)[C@H](O[C@H]3CC[C@@]4(C)C(CC[C@]5(C)C4CC=C4[C@@H]6CC(C)(C)CC[C@]6(C(=O)O[C@@H]6O[C@H](CO)[C@@H](O)[C@H](O)[C@H]6O)CC[C@]45C)C3(C)C)O[C@@H]2C(=O)O)[C@H](O)[C@H](O)[C@H]1O (stereo partly specified)	-[5.1 µM]
CCCCOC(=O)C(=O)Nc1cccc(-c2nn[nH]n2)c1	-
N=c1c2c(ncn1-c1ccccc1)Oc1ccc3ccccc3c1C2c1ccc2c(c1)CCO2 (stereo unspecified)	-
Cc1cc(OCC(O)CN2CCN(c3cccc(Cl)c3)CC2)ccc1Cl (stereo unspecified)	11.2µM
CC(C)=C/C(C)=N\Nc1nncc2ccccc12	-
Cc1cc(NS(=O)(=O)CCNC(=O)Cc2ccc(Cl)c(Cl)c2)no1	-
Cc1ccc(NC(=O)Nc2cc(-c3ccccc3-c3nn[nH]n3)ccc2N(CC(C)C)CC(C)C)cc1	-
CN(C)C(=O)N1CCN(c2ccc(Cl)nn2)C(=O)C1	-
Cc1ccc(-c2cc(C(=O)Nc3ccccc3)c3ccccc3n2)cc1C	-
O=C(NCc1c[nH]c2ncccc12)c1ccccc1Cl	-
CC(=O)OC1(C)CC(O)C2(O)C=COC(OC3OC(CO)C(O)C(O)C3O)C12 (stereo unspecified)	-
O=C(O[C@@H]1Cc2c(O)cc(O)cc2O[C@@H]1c1ccc(O)c(O)c1)c1cc(O)c(O)c(O)c1	?	CHIKV nsP2 cell=-;NSP2 full ctr=23µM;Furin counterscr=-;NS23 peptide cs=15µM;Papain counter=-;nsP2pro confirm=?;HCV NS3 counter=?
CCc1ccccc1C(=O)N1CCc2cc(-c3nc(NC(=O)Cc4ccc5c(c4)OCO5)sc3C)ccc21	-
C=CCNc1oc(-c2cccc3ccccc23)nc1C#N	-
O=C(NCc1nc2ccccc2c(=O)n1-c1ccc(F)cc1)Nc1ccc(Cl)c(C(F)(F)F)c1	-
Oc1c(C(c2ccc(Cl)cc2Cl)N2CCOCC2)sc2nc(-c3ccco3)nn12 (stereo unspecified)	-
O=C(NC1CCCCC1)O[C@@H]1CO[C@H]2[C@@H]1OC[C@@H]2NS(=O)(=O)c1ccc(Cl)cc1	-
COc1ccc(C(=O)N2CCC(n3c(C)cnc3-c3ccncc3)C2)c(OC)c1 (stereo unspecified)	-
O=C[C@H](O)[C@@H](O)[C@H](O)CO	-
O=C(N[C@H](c1ccccn1)C1CC(O)C1)c1ccc(Cn2cccn2)o1 (stereo partly specified)	-
CC[C@@H]1CCN[C@H](C(=O)N[C@@H]([C@H]2O[C@H](SC)[C@H](O)[C@@H](O)[C@H]2O)[C@H](C)Cl)C1	-
Cc1cc(NS(=O)(=O)c2ccc(NC(=O)Cc3cccc(Cl)c3)cc2)no1	-
CN(C)C(=S)SC(=S)N(C)C	8.8µM	CHIKV nsP2 cell=-;NSP2 full ctr=29µM;Furin counterscr=-;NS23 peptide cs=-;Papain counter=-;nsP2pro confirm=7.1µM;HCV NS3 counter=?
CCN1CCN(CC(O)COc2cccc(CNCc3cnn(CC)c3)c2)CC1 (stereo unspecified)	-
COCCn1c(C)cnc1CC1CCN(C(=O)c2c[nH]c3ccccc23)CC1	-
CCC[C@H](NC(=O)[C@@H]1[C@H]2CCC[C@H]2CN1C(=O)[C@@H](NC(=O)[C@@H](NC(=O)c1cnccn1)C1CCCCC1)C(C)(C)C)C(=O)C(=O)NC1CC1	3.9µM!	CHIKV nsP2 cell=-;NSP2 full ctr=12µM;Furin counterscr=-;NS23 peptide cs=?;Papain counter=0.026µM;nsP2pro confirm=3.6µM;HCV NS3 counter=0.052µM
OCCN1CCN(C(c2ccc(Cl)cc2Cl)c2sc3nc(-c4ccco4)nn3c2O)CC1 (stereo unspecified)	-
